Activity calls are given as the source filed them. The calls were made as follows: active = hit-call score of the fitted dose curve at least 0.9, where 1 is the maximum; inactive = score below 0.9.
Each compound was assayed against human Leukotriene Receptor CysLT1, CYSLTR1 (gene 10800) (UniProt Q9Y271) (assay: ERF_FR_GPCR_hCYSLTR1: Eurofins (ERF) G Protein-Coupled Receptor (GPCR) Radioligand Binding LeadHunter Assay for human Leukotriene Receptor CysLT1 Agonism).
Sequence of human Leukotriene Receptor CysLT1, CYSLTR1 (gene 10800) (Q9Y271 whole entry, looked up): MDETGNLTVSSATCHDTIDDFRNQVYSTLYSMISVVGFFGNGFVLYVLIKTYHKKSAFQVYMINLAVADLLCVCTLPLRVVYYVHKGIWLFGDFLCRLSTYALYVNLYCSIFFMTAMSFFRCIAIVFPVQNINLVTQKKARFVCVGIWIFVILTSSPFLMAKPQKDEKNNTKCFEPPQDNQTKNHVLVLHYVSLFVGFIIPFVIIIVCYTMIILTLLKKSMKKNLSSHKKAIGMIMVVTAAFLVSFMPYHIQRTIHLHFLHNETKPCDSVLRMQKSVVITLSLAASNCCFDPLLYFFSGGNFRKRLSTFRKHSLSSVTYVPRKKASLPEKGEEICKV
Description: ERF_FR_GPCR_hCYSLTR1 is a biochemical, single-readout assay that uses extracted gene-proteins in a cell-free assay. Measurements were taken 1 hour after chemical dosing in a 96-well plate. See CysLT1 Human Leukotriene GPCR Binding (Agonist Radioligand) Assay, Cerep.ERF_FR_GPCR_hCYSLTR1 is an assay component calculated from the ERF_FR_GPCR_hCYSLTR1 assay. It is designed to measure radioligand binding using a type of binding reporter as detected by scintillation counting with radiometry technology.Data from the assay component ERF_FR_GPCR_hCYSLTR1 was analyzed at the assay endpoint, ERF_FR_GPCR_hCYSLTR1, in the positive analysis fitting direction relative to DMSO as the negative control and baseline of activity. Using a type of binding reporter, gain-of-signal activity can be used to understand changes in binding as they relate to gene CYSLTR1. To generalize the intended target to other relatable targets, this assay endpoint is annotated to the gpcr intended target family, where the subfamily is leukotriene.
Human cells are incubated for 60 minutes at room temprature with [3H]LTD4 ligand (0.3 nM) and leukotriene D4 as control inhibitor.Test Sample Requirements: Minimum for 1) Screen: 60 ul of 10 mM stock -OR- 1 mg (pre-weighed) for 10 uM final testing. 2) Dose Response: 90 ul of 10 mM stock -OR- 1 mg (pre-weighed) for a top concentration at 10 uM.
`O=C(/C=C/c1ccc(O)cc1)CC(=O)/C=C/c1ccc(O)cc1` was tested, and the AC50 was 5 µM (active).

Reference: PubChem BioAssay AID2284157 (EPA ToxCast)
